Results filed as inconclusive are left out. Calls of active or inactive are those of the source. Unless noted, calls come from the whole dose curve; as a rule, active = well fitted curve in the direction sought with a large enough effect; inconclusive = small, poorly fitted or top-dose-only effect, or another doubt; inactive = no such curve, though single readings can be large; an effect the other way counts as inactive or inconclusive.
Experiments:
[1] = biological target: M-phase phosphoprotein 8 (Homo sapiens) (UniProt Q99549); assay: qHTS Validation Assay for Inhibitors for MPP8 Chromodomain Interactions with Methylated Histone Tails (AID 488949);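 note: AlphaScreen signal from MPP8 chromodomain bound to biotinylated H3K9me3 peptide; top concentration of the series differs between compounds; % is set by controls: 0 for no effect and ±100 for the full control effect; nearly all actives have a fitted effect of over 55% in size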
Chain of M-phase phosphoprotein 8 (Homo sapiens) (Q99549 whole entry, looked up): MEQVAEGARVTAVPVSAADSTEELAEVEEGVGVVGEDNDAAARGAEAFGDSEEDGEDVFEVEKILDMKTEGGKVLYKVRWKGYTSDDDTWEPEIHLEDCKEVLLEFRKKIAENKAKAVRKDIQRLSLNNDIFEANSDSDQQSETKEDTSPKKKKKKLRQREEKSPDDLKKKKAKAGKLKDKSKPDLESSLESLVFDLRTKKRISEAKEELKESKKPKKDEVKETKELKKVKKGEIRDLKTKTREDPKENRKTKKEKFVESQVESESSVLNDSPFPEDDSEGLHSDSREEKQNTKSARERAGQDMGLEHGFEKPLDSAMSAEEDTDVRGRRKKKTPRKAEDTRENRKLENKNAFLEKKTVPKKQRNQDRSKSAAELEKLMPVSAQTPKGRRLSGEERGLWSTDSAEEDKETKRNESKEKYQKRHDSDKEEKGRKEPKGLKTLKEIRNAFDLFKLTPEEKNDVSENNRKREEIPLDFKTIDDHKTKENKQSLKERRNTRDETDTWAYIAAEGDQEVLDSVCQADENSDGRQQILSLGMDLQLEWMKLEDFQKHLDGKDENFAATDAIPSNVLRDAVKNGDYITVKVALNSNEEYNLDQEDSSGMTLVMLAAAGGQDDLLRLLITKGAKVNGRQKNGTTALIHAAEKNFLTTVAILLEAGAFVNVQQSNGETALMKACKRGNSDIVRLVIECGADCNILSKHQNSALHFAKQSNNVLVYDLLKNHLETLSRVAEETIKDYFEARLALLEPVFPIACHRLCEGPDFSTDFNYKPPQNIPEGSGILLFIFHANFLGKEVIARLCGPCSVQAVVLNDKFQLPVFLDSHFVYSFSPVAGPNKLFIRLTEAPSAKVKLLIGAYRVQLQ
In short: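 MPP8 (50 nM) was preincubated with biotinylated H3(1-18)K9me3 peptide (50 nM) in PBS pH 7.4, 0.01% Tween-20 for 30 min at room temperature, then with compounds for 30 min; binding was detected by AlphaScreen.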

[2] = biological target: Chromobox protein homolog 1 (Homo sapiens) (UniProt P83916); assay: qHTS Validation Assay for Inhibitors of HP1-beta Chromodomain Interactions with Methylated Histone Tails (AID 488953); note: nearly all actives have a fitted effect of over 50% in size; note: potency is the fitted concentration of half-maximal effect
In short: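 Compounds pinned into a preassembled complex of HP1-beta and trimethyl-K9 histone H3(1-18) biotin peptide (50 nM each; PBS pH 7.4, 0.01% Tween-20). After 30 min, bead-based AlphaScreen detection followed.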

[3] = biological target: Methanococcus maripaludis chaperonin (MmCpn) (UniProt Q6LX38); assay: High-Throughput Screening for Modulators of Cytosolic Chaperonin Activity: MmCpn Primary Screen (AID 488978);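 note: 50 nM MmCpn enzyme hydrolysing 30 µM ATP at 37 °C; 0% is about no effect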
Chain of Methanococcus maripaludis chaperonin (MmCpn) (Q6LX38 1-543): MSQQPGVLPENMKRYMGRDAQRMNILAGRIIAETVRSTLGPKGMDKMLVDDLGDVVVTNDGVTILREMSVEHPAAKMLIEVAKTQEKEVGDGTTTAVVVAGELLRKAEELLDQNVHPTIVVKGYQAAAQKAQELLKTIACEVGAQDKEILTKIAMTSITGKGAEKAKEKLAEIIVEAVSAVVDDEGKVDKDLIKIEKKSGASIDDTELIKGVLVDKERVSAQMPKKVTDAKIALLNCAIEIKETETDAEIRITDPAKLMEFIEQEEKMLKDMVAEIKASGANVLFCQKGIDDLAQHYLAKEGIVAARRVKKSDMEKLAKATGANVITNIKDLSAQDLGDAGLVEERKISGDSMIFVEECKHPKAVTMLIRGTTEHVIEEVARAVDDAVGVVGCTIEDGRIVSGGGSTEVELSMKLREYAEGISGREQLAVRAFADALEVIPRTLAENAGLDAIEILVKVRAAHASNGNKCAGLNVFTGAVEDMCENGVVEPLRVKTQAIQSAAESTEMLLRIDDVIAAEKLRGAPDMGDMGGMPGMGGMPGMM
In short: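 MmCpn (50 nM final) was preincubated with compound 5 min at RT, then 30 uM ATP (final) was added and the reaction ran 10 min at 37C. ADP produced was detected by Transcreener HTRF (ex 320 nm; em 590/665 nm).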

[4] = biological target: D(1A) dopamine receptor (Homo sapiens) (UniProt P21728); assay: HTS Assay for Allosteric Agonists of the Human D1 Dopamine Receptor: Primary Screen for Potentiators (AID 488982); note: 0% is about no effect
Chain of D(1A) dopamine receptor (Homo sapiens) (P21728 whole entry, looked up): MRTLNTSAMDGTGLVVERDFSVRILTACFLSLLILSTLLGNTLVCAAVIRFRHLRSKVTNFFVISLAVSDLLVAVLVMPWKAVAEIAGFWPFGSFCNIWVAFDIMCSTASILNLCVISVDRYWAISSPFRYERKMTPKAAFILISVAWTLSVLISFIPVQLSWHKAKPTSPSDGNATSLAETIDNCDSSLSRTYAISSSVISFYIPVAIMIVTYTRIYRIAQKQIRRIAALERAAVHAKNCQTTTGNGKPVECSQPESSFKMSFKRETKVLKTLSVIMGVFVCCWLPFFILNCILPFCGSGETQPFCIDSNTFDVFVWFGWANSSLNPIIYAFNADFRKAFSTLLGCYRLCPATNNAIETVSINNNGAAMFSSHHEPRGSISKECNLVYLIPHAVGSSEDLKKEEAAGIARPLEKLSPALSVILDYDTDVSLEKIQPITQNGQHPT
In short: (§1)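 Tetracycline-induced HEK293 Trex D1 cells with forced coupling to calcium, loaded with no-wash calcium dye; kinetic fluorescence read 180 s after compound addition for agonism, then a further 180 s after an EC20 dopamine challenge for potentiation.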

[5] = biological target: D(1A) dopamine receptor (Homo sapiens) (UniProt P21728); assay: HTS Assay for Allosteric Agonists of the Human D1 Dopamine Receptor: Primary Screen for Antagonists (AID 488983);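 note: calcium flux response to an EC80 dopamine challenge measured with no-wash dye; nearly all actives have a fitted effect of over 65% in size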; note: potency is the fitted concentration of half-maximal effect
In short: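 In this primary screen, compounds are applied to calcium-dye-loaded HEK293 T-REx cells with force-coupled D1 expression induced overnight at 30 C. An EC80 of dopamine follows the 180 s compound phase, and calcium is monitored for a further 180 s.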

[6] = biological target: ATP-dependent 6-phosphofructokinase (Trypanosoma brucei brucei) (UniProt O15648); assay: qHTS Assay to Find Inhibitors of T. brucei phosphofructokinase: hit validation (AID 492961); note: series mostly up to about 51 µM; % is set by controls: 0 for no effect and ±100 for the full control effect
Chain of ATP-dependent 6-phosphofructokinase (Trypanosoma brucei brucei) (O15648 whole entry, looked up): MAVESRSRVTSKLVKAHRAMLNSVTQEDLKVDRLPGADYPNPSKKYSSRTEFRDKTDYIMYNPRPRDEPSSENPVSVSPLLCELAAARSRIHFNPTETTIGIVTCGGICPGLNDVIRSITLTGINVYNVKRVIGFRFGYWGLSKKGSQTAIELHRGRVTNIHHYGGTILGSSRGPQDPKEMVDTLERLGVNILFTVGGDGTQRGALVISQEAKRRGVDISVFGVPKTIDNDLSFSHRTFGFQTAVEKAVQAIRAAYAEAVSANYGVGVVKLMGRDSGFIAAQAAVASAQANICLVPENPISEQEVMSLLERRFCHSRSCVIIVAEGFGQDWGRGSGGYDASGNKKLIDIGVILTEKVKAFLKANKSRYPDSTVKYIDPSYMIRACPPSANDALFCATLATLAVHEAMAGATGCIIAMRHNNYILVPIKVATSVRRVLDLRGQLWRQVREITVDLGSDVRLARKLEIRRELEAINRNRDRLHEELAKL
In short: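 Luminescence from ADP-Glo reports ADP generated as T. brucei PFK (1.25 nM) phosphorylates 0.5 mM fructose-6-phosphate using 0.1 mM ATP. Reactions ran 45 min at room temperature, pH 8.0.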

[7] = biological target: ATPase family AAA domain-containing protein 5 (Homo sapiens) (UniProt Q96QE3); assay: Validation screen for small molecules that inhibit ELG1-dependent DNA repair in human embryonic kidney (HEK293T) cells expressing luciferase-tagged ELG1 (AID 493107); note: nearly all actives have a fitted effect of over 70% in size; note: potency is the fitted concentration of half-maximal effect
In short: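 Compounds reducing 5-fluorouridine-driven ELG1-luciferase signal in HEK293T cells were scored; exposure lasted 16 hr at 37 °C with luminescence detected via ONE-Glo.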

[8] = Nrf2 qHTS screen for inhibitors: Validation (AID 493153; active = well fitted inhibition curve with a large enough effect in the main read-out, with a control signal flat, not every such curve was filed as active); conditions: Potency: luciferase luminescence; viability change: measured here: cytotoxicity max response
In short: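 In this counterscreened reporter format, each well gives two signals: CellTiter-Fluor fluorescence for cytotoxicity and ARE-luciferase luminescence for Nrf2 function. A549 ARE_Fluc cells in 5% FBS OPTI-MEM were exposed to compound titrations for 18-24 h.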

[9] = qHTS for Inhibitors of Cell Surface uPA Generation: Validation Assay (AID 493164);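 note: RAW 264.7 macrophage cells exposed to compound for 18 h; 0% is about no effect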
In short: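 Compounds are titrated over seven points (2.45 nM–38.3 uM final) onto pre-plated RAW 264.7 cells and incubated for 18 h. Retained intracellular ATP, measured with ATP-Lite, indicates blocked lethal factor entry.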

[10] = biological target: Peptidyl-prolyl cis-trans isomerase NIMA-interacting 1 (Homo sapiens) (UniProt Q13526); assay: qHTS Validation Assay to Find Inhibitors of Pin1 (AID 504536; active = well fitted inhibition curve with a large enough effect in the polarisation, with a control signal flat, not every such curve was filed as active; the % refers to the polarisation;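 note: 0% = full Pin1 enzyme wells and -100% = no-enzyme wells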)
In short: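 Fluorescence polarization competition: compounds (titration) displace HiFluor-488-labeled Pin1-1b peptide from Pin1 (0.3 uM final) in pH 7.5 HEPES buffer with DTT, 10 min at room temperature; %Activity normalized to no-enzyme wells, curves fitted.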

[11] = biological target: Phosphoglycerate kinase, glycosomal (Trypanosoma brucei brucei) (UniProt P07378); assay: qHTS Validation Assay to Find Inhibitors of Phosphoglycerate Kinase (AID 504547);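 note: control wells lack PGK and mark full inhibition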
In short: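 Compounds are pinned into the substrate/PGK mixture, and GAPDH (100nM final) is added to start the reaction by producing 1,3-BPG. After 60 minutes at room temperature, Kinase-Glo Plus is added and luminescence is measured 10 minutes later.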

[12] = biological target: phosphoglycerate mutase (Leishmania major) (UniProt Q4Q090); assay: qHTS Validation Assay to Find Inhibitors of Phosphoglycerate Mutase (AID 504548); note: series mostly up to about 58 µM; % is set by controls: 0 for no effect and ±100 for the full control effect
Chain of phosphoglycerate mutase (Leishmania major) (Q4Q090 1-553): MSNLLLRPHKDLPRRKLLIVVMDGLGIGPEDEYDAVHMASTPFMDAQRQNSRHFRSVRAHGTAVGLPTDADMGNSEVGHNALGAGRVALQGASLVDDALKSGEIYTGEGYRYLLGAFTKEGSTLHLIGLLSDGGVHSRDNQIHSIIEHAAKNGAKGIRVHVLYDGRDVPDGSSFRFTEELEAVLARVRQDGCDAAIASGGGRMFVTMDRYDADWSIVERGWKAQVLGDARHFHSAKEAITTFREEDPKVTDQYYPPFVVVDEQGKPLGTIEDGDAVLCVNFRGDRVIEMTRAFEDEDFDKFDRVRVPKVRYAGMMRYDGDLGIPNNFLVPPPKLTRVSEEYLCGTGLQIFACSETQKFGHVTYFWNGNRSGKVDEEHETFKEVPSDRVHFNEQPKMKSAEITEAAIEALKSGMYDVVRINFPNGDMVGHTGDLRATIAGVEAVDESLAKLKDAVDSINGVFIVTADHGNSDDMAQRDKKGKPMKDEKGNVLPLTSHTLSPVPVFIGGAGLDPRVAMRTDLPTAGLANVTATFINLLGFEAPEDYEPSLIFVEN
In short: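 Lm PGAM 1.25nM final; 100 mM TEA pH 7.6, 5 mM MgCl2, 0.01% Tween-20; 45 min RT; Kinase-GloPlus, 10 min; end-point luminescence. Enzyme-free wells as negative controls.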

[13] = biological target: Ubiquitin carboxyl-terminal hydrolase 1 (Homo sapiens) (UniProt O94782); assay: Inhibitors of USP1/UAF1: Pilot qHTS (AID 504865);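 note: rhodamine fluorescence freed from ubiquitin-rhodamine substrate followed over time; top concentration of the series differs between compounds; % is set by controls: 0 for no effect and ±100 for the full control effect; nearly all actives have a fitted effect of over 35% in size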
In short: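 USP1/UAF1 complex (1nM) preincubated with compound 15 min at room temperature, then Ub-Rho substrate (150nM final) added. Fluorescence read kinetically at 480/540 nm, 6 reads every 60 seconds. Buffer: 50mM HEPES pH 7.8, 0.5mM EDTA, 0.1 mg/ml BSA, 1mM TCEP, 0.01% Tween-20.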

[14] = biological target: Transient receptor potential cation channel subfamily V member 1 (Homo sapiens) (UniProt Q8NER1); assay: HTS Assay for Compounds that Act as Enhancers of the Vanilloid Receptor 1 (AID 488979); note: 0% is about no effect
Chain of Transient receptor potential cation channel subfamily V member 1 (Homo sapiens) (Q8NER1 whole entry, looked up): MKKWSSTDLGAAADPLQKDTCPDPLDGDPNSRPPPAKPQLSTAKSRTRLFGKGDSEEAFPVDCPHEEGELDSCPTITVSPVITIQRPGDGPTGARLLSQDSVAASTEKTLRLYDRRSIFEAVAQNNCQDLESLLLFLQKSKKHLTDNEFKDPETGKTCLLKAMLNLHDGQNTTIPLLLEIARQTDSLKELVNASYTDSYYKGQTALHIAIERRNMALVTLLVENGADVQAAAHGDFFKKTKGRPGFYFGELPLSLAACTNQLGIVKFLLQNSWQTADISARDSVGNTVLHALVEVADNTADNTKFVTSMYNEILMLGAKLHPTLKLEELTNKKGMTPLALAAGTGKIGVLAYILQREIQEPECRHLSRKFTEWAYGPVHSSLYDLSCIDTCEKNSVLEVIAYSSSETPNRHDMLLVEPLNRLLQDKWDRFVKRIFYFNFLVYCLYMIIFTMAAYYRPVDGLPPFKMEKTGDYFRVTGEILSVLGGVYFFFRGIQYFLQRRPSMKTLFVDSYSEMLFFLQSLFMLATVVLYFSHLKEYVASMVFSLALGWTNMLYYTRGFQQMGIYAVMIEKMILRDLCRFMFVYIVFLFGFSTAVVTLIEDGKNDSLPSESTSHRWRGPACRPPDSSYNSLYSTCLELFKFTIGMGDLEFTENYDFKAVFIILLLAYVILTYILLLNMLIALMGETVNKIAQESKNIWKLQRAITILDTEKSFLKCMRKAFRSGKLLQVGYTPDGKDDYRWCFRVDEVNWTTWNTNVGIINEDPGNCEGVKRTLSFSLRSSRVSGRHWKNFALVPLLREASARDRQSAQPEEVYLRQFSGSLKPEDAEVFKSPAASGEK
In short: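 TRPV1 cells loaded with Fluo-8 calcium dye; compound added and Ca2+ signal (ex 480/em 520 nm) followed 3 min, then capsaicin at EC20 added and read 2 more min to detect enhancement.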

[15] = Validation screen for small molecules that induce genotoxicity in human embryonic kidney (HEK293T) cells expressing luciferase-tagged ELG1 (AID 493106); note: 0% is about no effect
In short: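 In this validation screen, increased ELG1-luciferase signal flags compounds causing genetic stress. HEK293T reporter cells are treated 16 hr (37 °C, 5% CO2), developed with ONE-Glo for 30 min at room temperature, and imaged on a CCD-based reader.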

[16] = biological target: Thyrotropin-releasing hormone receptor (Homo sapiens) (UniProt P34981); assay: qHTS for Small Molecule Agonists and Allosteric Enhancers of Human TRH Receptor: Validation Screen for Agonists (AID 493127;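 active = calcium activation more than 3 SD above the typical response in the agonist read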;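 note: intracellular calcium rise by fluo-8 fluorescence before TRH EC20 addition; 0% is about no effect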); conditions: TRH receptor agonist cell assay; at 2 µM; stronger effect = higher value
In short: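 Kinetic fluorescence assay of agonist-induced calcium release: overnight-plated TRHR cells, room-temperature fluo-8 loading, baseline then compound addition with per-second reads.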

[17] = biological target: Galactokinase (Homo sapiens) (UniProt P51570); assay: qHTS Validation Assay for Inhibitors of Human Galactokinase (GALK) (AID 493189); note: 0% is about no effect
Chain of Galactokinase (Homo sapiens) (P51570 whole entry, looked up): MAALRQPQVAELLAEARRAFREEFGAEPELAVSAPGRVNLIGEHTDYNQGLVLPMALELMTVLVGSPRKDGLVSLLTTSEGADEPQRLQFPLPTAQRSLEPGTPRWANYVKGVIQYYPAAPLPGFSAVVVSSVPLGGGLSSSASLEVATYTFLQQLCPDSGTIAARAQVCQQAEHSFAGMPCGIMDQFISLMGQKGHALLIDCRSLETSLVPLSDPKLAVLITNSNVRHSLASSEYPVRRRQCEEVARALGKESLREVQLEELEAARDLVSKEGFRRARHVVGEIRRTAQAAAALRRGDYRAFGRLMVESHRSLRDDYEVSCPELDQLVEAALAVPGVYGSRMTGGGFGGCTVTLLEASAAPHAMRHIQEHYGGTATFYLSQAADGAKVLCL
In short: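 GALK (5 nM) with 35 uM ATP and 100 uM galactose in HEPES pH8.0, MgCl2, NaCl, DTT, BSA; 1 h at room temperature. Residual ATP read by Kinase-Glo Plus luminescence after 10 min.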

[18] = Validation screen for small molecules that induce DNA re-replication in SW480 colon adenocarcinoma cells (AID 504364); note: 0% is about no effect
In short: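 Hoechst-stained SW480 nuclei, imaged at 405 nm excitation after 48 hr compound exposure, were counted for elevated DNA content as the re-replication signal.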

[19] = biological target: Thyrotropin receptor (Homo sapiens) (UniProt P16473); assay: qHTS Assay for Antagonists of the Thyroid Stimulating Hormone Receptor (AID 488980); note: series mostly up to about 58 µM; 0% is about no effect
Chain of Thyrotropin receptor (Homo sapiens) (P16473 whole entry, looked up): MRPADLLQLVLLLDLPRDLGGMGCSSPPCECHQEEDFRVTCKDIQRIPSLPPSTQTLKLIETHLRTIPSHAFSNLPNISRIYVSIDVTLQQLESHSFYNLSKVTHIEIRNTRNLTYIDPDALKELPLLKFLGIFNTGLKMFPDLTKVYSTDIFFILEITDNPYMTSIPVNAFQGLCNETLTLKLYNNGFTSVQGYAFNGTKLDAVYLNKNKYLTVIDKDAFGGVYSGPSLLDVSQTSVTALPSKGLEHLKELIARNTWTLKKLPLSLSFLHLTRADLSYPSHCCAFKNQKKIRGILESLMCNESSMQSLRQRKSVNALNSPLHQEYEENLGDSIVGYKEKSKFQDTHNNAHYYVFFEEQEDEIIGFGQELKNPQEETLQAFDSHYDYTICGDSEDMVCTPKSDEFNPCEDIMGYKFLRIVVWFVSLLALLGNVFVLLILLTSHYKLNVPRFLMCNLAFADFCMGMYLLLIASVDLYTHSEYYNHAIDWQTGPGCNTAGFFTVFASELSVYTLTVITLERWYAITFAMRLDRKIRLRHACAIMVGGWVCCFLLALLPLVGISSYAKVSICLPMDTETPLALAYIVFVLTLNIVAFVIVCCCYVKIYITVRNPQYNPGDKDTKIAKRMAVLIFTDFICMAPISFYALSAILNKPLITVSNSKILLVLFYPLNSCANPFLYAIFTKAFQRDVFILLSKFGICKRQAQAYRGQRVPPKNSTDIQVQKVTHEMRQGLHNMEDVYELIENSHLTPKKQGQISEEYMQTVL
In short: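 HEK293 cells transfected with human TSHR, suspended in HEPES-buffered HBSS with 70 uM RO 20-1724, were treated with compounds plus TSH at EC80 (4 nM final). cAMP was measured by competitive HTRF (cryptate anti-cAMP antibody, cAMP-d2 acceptor).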

[20] = biological target: D(1A) dopamine receptor (Homo sapiens) (UniProt P21728); assay: HTS Assay for Allosteric Agonists of the Human D1 Dopamine Receptor: Primary Screen for Agonists (AID 488981); note: 0% is about no effect
In short: as §1

NC(=O)c1cn(Cc2c(F)cccc2F)nn1
inactive: Potency [1] | outcome [3] | Potency [4] | Potency [5] | outcome [6] | Potency [7] | Potency [8] | outcome [9] | outcome [10] | outcome [11] | outcome [12] | Potency [13]
-8.96%: viability change [8]
active: Potency [2] 0.006 µM

C#CCN(C)CCCOc1ccc(Cl)cc1Cl
inactive: Potency [1] | Potency [2] | outcome [3] | outcome [14] | Potency [4] | Potency [5] | outcome [6] | Potency [15] | activation [16] -5.81% | Potency [8] | outcome [9] | outcome [17] | outcome [18] | outcome [11] | outcome [12] | Potency [13]
-1.92%: viability change [8]

COc1cc(Cc2cnc(N)nc2N)cc(OC)c1OC
1.71%: viability change [8]
inactive: outcome [3] | outcome [14] | outcome [19] | Potency [4] | Potency [5] | activation [16] 0.312% | Potency [8] | outcome [9] | outcome [17] | outcome [18] | outcome [10] | outcome [11] | outcome [12] | Potency [13]

FC(F)(F)c1ccccc1-n1ccnc1
12.3%: viability change [8]
inactive: Potency [1] | outcome [3] | outcome [14] | Potency [20] | Potency [4] | Potency [5] | outcome [6] | Potency [15] | Potency [7] | activation [16] -2.62% | Potency [8] | outcome [9] | outcome [17] | outcome [18] | outcome [10] | outcome [11] | outcome [12] | Potency [13]

COC(=O)C1=C(C)NC(C)=C(C(=O)OCCN(C)Cc2ccccc2)C1c1cccc([N+](=O)[O-])c1 (centres undefined)
active: Potency [5] 7.08 µM | Potency [7] 16.4 µM
inactive: outcome [3] | outcome [14] | outcome [19] | Potency [4] | Potency [15] | activation [16] -4.56% | outcome [9] | outcome [17] | outcome [11] | outcome [12]

CN(C)C(=O)Oc1ccc[n+](C)c1
inactive: outcome [3] | outcome [14] | outcome [19] | Potency [20] | Potency [4] | Potency [5] | outcome [6] | Potency [15] | Potency [8] | outcome [9] | outcome [17] | outcome [18] | outcome [10] | outcome [11] | outcome [12] | Potency [13]
-10.4%: viability change [8]

CN(C)C/C=C(/c1ccc(Br)cc1)c1cccnc1
inactive: Potency [1] | outcome [3] | outcome [19] | Potency [20] | Potency [4] | outcome [6] | Potency [15] | Potency [7] | activation [16] 0.375% | Potency [8] | outcome [9] | outcome [17] | outcome [18] | outcome [10] | outcome [11] | outcome [12] | Potency [13]
11.1%: viability change [8]
active: Potency [5] 12.6 µM

CN1C[C@H](C(=O)N[C@]2(C)O[C@@]3(O)[C@@H]4CCCN4C(=O)[C@H](Cc4ccccc4)N3C2=O)C[C@@H]2c3cccc4[nH]cc(c34)C[C@H]21
-1.86%: viability change [8]
inactive: outcome [3] | Potency [20] | Potency [8] | outcome [9] | outcome [10] | outcome [11] | outcome [12]

CCN(CC)CC(=O)Nc1c(C)cccc1C
-7.11%: viability change [8]
inactive: Potency [2] | outcome [3] | outcome [14] | outcome [19] | Potency [20] | Potency [4] | Potency [5] | Potency [15] | Potency [7] | activation [16] 1.5% | Potency [8] | outcome [9] | outcome [17] | outcome [18] | outcome [10] | outcome [11] | outcome [12]

CO[C@@]1(NC(=O)CSCC#N)C(=O)N2C(C(=O)O)=C(CSc3nnnn3C)CS[C@@H]21
1.13%: viability change [8]
inactive: Potency [1] | outcome [3] | outcome [14] | Potency [4] | Potency [5] | Potency [15] | Potency [7] | activation [16] 1.44% | Potency [8] | outcome [9] | outcome [17] | outcome [18] | outcome [11] | outcome [12] | Potency [13]

CC(C)(C)c1ccc(C(=O)CCCN2CCC(OC(c3ccccc3)c3ccccc3)CC2)cc1
inactive: Potency [1] | outcome [3] | outcome [6] | Potency [15] | outcome [9] | outcome [10] | outcome [11] | outcome [12]

CN1CCN(CC(=O)N2c3ccccc3C(=O)Nc3cccnc32)CC1
11.6%: viability change [8]
inactive: Potency [1] | outcome [3] | outcome [14] | outcome [19] | Potency [20] | Potency [5] | Potency [15] | Potency [8] | outcome [9] | outcome [17] | outcome [18] | outcome [10] | outcome [11] | outcome [12] | Potency [13]

Source: PubChem BioAssay (NCATS)
